This note sets out measurements from PubChem BioAssay (NCI).

Compounds without any hit were thinned out: in the full panel of roughly 79,000, 15% have a hit. Values without a mark were called inactive. The source made the active and inactive calls. Rule as the data show it: active = growth inhibition above about 70%; inactive = the rest.

A short description of test [1]: NCI Yeast Anticancer Drug Screen. Data for the rad50 strain (AID 155).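 Also: 0% = growth of vehicle-only cultures of the same strain.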 The conditions noted are these: S. cerevisiae rad50 strain growth inhibition, stronger effect = higher value. Put shortly:
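Compounds were tested on a yeast strain with an engineered DNA damage repair alteration; the reported value is growth inhibition normalised to vehicle treatment.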

Test [2] is described as follows: NCI Yeast Anticancer Drug Screen. Data for the mec2-1 strain (AID 157). The conditions noted are these: S. cerevisiae mec2-1 strain, stronger effect = higher value. The procedure, abridged: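 Using mec2-1 yeast: add compound, measure growth, express inhibition versus vehicle-treated cultures.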
Test [3] can be described thus: NCI Yeast Anticancer Drug Screen. Data for the sgs1 mgt1 strain (AID 161).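 Also: 0% = growth of cultures given vehicle only.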 The conditions noted are these: S. cerevisiae sgs1 mgt1 strain, stronger effect = higher value. The procedure, abridged:
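Growth of a repair-deficient yeast mutant was monitored after compound treatment and expressed as inhibition relative to vehicle-treated cultures.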

Test [4] in a line: NCI Yeast Anticancer Drug Screen. Data for the cln2 rad14 strain (AID 165).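 Also: 0% = growth equal to vehicle treated cultures.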 The conditions noted are these: S. cerevisiae cln2 rad14 strain, stronger effect = higher value. Put shortly:
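Yeast strain cln2 rad14, bearing defects in cell cycle control and DNA repair, serves as the test system; values reflect growth inhibition compared with vehicle.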

The nature of test [5]: NCI Yeast Anticancer Drug Screen. Data for the bub3 strain (AID 167). The following applies: S. cerevisiae bub3 mutant strain, stronger effect = higher value. Put shortly:
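Growth of a checkpoint-deficient yeast mutant is measured after compound exposure. Values represent inhibition relative to vehicle.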

A short description of test [6]: NCI Yeast Anticancer Drug Screen. Data for the mlh1 rad18 strain (AID 175). The conditions noted are these: S. cerevisiae mlh1 rad18 strain growth inhibition, stronger effect = higher value. The procedure, abridged: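 Steps: expose repair-defective yeast to compound; measure growth; express inhibition against vehicle-treated controls.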
[7] abbreviates: at 5.0 µM (retest, dose inferred, filed as 0.5).
Setting [8] is: at 50.0 µM (retest, dose inferred, filed as 5.0).

`CC(CC=O)CC=O`: the growth inhibition in test [1] (setting [7]) was 15%; in test [1] (setting [8]), 82% (active); in test [2] (setting [7]), 3%; in test [2] (setting [8]), 32%; in test [3] (setting [7]), 18%; in test [3] (setting [8]), 78% (active). Further, the growth inhibition in test [4] (setting [7]) was 3%; in test [4] (setting [8]), 31%; in test [5] (setting [7]) it was -5%; in test [5] (setting [8]) it was -7%; in test [6] (setting [7]), 16%; in test [6] (setting [8]), 79% (active).

`CC(C)NC(=O)N/C=C(\C#N)C(N)=O`: the growth inhibition was 4% in test [1] (setting [7]); 70% (active) in test [1] (setting [8]); -1% in test [2] (setting [7]); 21% in test [2] (setting [8]); 4% in test [3] (setting [7]); 63% in test [3] (setting [8]). The growth inhibition in test [4] (setting [7]) is 2%; in test [4] (setting [8]), 1%; in test [5] (setting [7]) it was -3%; in test [5] (setting [8]), 20%; in test [6] (setting [7]), -39%; in test [6] (setting [8]), 16%.

Regarding `N#CC(C#N)N=Nc1cc(Cl)ccc1Cl`, the growth inhibition in test [1] (setting [7]) is 20%; in test [1] (setting [8]), 93% (active); in test [2] (setting [7]), 13%; in test [2] (setting [8]), 87% (active); in test [3] (setting [7]), 16%; in test [3] (setting [8]), 99% (active). Further, the growth inhibition was 8% in test [4] (setting [7]); 87% (active) in test [4] (setting [8]); 15% in test [5] (setting [7]); 96% (active) in test [5] (setting [8]); -2% in test [6] (setting [7]); 92% (active) in test [6] (setting [8]).

With `C/C(CC(C)C(=O)O)=N/NC(N)=O` (stereo unspecified), the growth inhibition was 0% in test [1] (setting [7]); 34% in test [1] (setting [8]); -8% in test [2] (setting [7]); 5% in test [2] (setting [8]); 0% in test [3] (setting [7]); 40% in test [3] (setting [8]). For the same molecule, the growth inhibition was -6% in test [4] (setting [7]); -2% in test [4] (setting [8]); -1% in test [5] (setting [7]); 20% in test [5] (setting [8]); -31% in test [6] (setting [7]); 43% in test [6] (setting [8]).

In the case of `O=C(C/C(CCC(=O)N(Cc1ccccc1)Cc1ccccc1)=N/Nc1ccc([N+](=O)[O-])cc1[N+](=O)[O-])c1ccccc1`, the growth inhibition was 42.9% in test [1] (at 50.0 µM unless noted); 29.9% in test [2] (at 50.0 µM unless noted); 60% in test [3] (at 50.0 µM unless noted); 41.6% in test [4] (at 50.0 µM unless noted); 1.05% in test [5] (at 50.0 µM unless noted).

In the case of `COc1cccc2c1C(=O)c1c(O)c3c(c(O)c1C2=O)C[C@@](O)(C(=O)CO)CC3OC1CC(O)C(O)C(C)O1` (stereo partly specified), the growth inhibition was 72% (active) in test [1] (at 50.0 µM unless noted); 52.8% in test [2] (at 50.0 µM unless noted); 33.2% in test [3] (at 50.0 µM unless noted); 28.8% in test [4] (at 50.0 µM unless noted); 63.2% in test [5] (at 50.0 µM unless noted).

With `Fc1ccc([I+]c2ccc(F)cc2)cc1`, the growth inhibition was 12% in test [1] (setting [7]); 89% (active) in test [1] (setting [8]); 2% in test [2] (setting [7]); 43% in test [2] (setting [8]); 24% in test [3] (setting [7]); 84% (active) in test [3] (setting [8]). The growth inhibition in test [4] (setting [7]) was 9%; in test [4] (setting [8]) it was 32%; in test [5] (setting [7]), 33%; in test [5] (setting [8]) it was 90% (active); in test [6] (setting [7]) it was 17%; in test [6] (setting [8]), 81% (active).

As for `CC(C)=Nn1cnc2c1NC(C)(C)N=C2C(N)=O`, the growth inhibition in test [1] (at 50.0 µM unless noted) is -18.8%; in test [2] (at 50.0 µM unless noted), -17.2%; in test [3] (at 50.0 µM unless noted) it was -12.2%; in test [4] (at 50.0 µM unless noted), 7.85%; in test [5] (at 50.0 µM unless noted), 14.8%.

Take `N#CC(C#N)N=Nc1ccc(Cl)cc1`: the growth inhibition in test [1] (setting [7]) was 26%; in test [1] (setting [8]) it was 83% (active); in test [2] (setting [7]), 18%; in test [2] (setting [8]), 73% (active); in test [3] (setting [7]), 24%; in test [3] (setting [8]) it was 93% (active). Moreover, the growth inhibition in test [4] (setting [7]) is 1%; in test [4] (setting [8]), 73% (active); in test [5] (setting [7]) it was 9%; in test [5] (setting [8]), 72% (active); in test [6] (setting [7]), -1%; in test [6] (setting [8]) it was 87% (active).

On to `CCN(CC)C(=O)c1c(N2CCOCC2)cc(N(CC)CC)oc1=O`, for which the growth inhibition was -10.2% in test [1] (at 50.0 µM unless noted); -8.25% in test [2] (at 50.0 µM unless noted); -46.6% in test [3] (at 50.0 µM unless noted); -8.85% in test [4] (at 50.0 µM unless noted); -37.9% in test [5] (at 50.0 µM unless noted).

In the case of `O=C(Cc1ccccc1)c1ccc(O)c(Cl)c1`, the growth inhibition in test [1] (setting [7]) was 20%; in test [1] (setting [8]), 99% (active); in test [2] (setting [7]), 2%; in test [2] (setting [8]) it was 99% (active); in test [3] (setting [7]) it was 18%; in test [3] (setting [8]), 99% (active). For the same molecule, the growth inhibition was 12% in test [4] (setting [7]); 96% (active) in test [4] (setting [8]); 7% in test [5] (setting [7]); 99% (active) in test [5] (setting [8]); -11% in test [6] (setting [7]); 97% (active) in test [6] (setting [8]).

In the case of `CCCCCCCCC(=O)Nc1cccc(O)c1`, the growth inhibition in test [1] (at 50.0 µM unless noted) was -6.7%; in test [2] (at 50.0 µM unless noted), -12.4%; in test [3] (at 50.0 µM unless noted), -8.45%; in test [4] (at 50.0 µM unless noted), -48.6%; in test [5] (at 50.0 µM unless noted), -26.4%.

`CNC(=O)NC(c1ccc(F)cc1)c1cc2c(cc1O)OCO2` (stereo unspecified): the growth inhibition was -2.2% in test [1] (at 50.0 µM unless noted); -16.4% in test [2] (at 50.0 µM unless noted); -2.4% in test [3] (at 50.0 µM unless noted); 12.6% in test [4] (at 50.0 µM unless noted); -1.8% in test [5] (at 50.0 µM unless noted).

For `CCCCCCCCCCNC(=O)CI`, the growth inhibition in test [1] (setting [7]) was 20%; in test [1] (setting [8]) it was 98% (active); in test [2] (setting [7]), 7%; in test [2] (setting [8]), 99% (active); in test [3] (setting [7]), 24%; in test [3] (setting [8]), 99% (active). Besides, the growth inhibition in test [4] (setting [7]) was 10%; in test [4] (setting [8]), 42%; in test [5] (setting [7]), 14%; in test [5] (setting [8]), 100% (active); in test [6] (setting [7]), 8%; in test [6] (setting [8]), 98% (active).

For the molecule `N=C(N)SCc1ccc(Oc2ccc(CSC(=N)N)cc2)cc1`, the growth inhibition in test [1] (at 50.0 µM unless noted) is 0.4%; in test [2] (at 50.0 µM unless noted), 1.45%; in test [3] (at 50.0 µM unless noted), -4.5%; in test [4] (at 50.0 µM unless noted), 0.5%; in test [5] (at 50.0 µM unless noted), -2.4%.

As for `Nc1ncnc2c1ncn2C1OC(CO)C(NC(=O)C(N)Cc2ccccc2)C1O` (stereo unspecified), the growth inhibition was 7.2% in test [1] (at 50.0 µM unless noted); -4.7% in test [2] (at 50.0 µM unless noted); -2.8% in test [3] (at 50.0 µM unless noted); -32.3% in test [4] (at 50.0 µM unless noted); 2.15% in test [5] (at 50.0 µM unless noted).
